Source: PubChem
Shown are actives, neighbours in structure and some others; about 2.4% of the full set was active somewhere.
Apoferritin bind: candidate novel general anesthetic via apoferritin binding. 350,000 compounds, 0.074% hits. P02791. apoferritin/1-aminoanthracene competitive binding, fluorescence. Potency, µM (highest dose often 77.5 µM), inactives show at the top dose activity change, negative = displacement, actives largely listed as inhibitors; further: on the % scale 0 is the no-effect control and ±100 the full control effect; nearly all actives have a fitted effect of over 20% in size
Target sequence (P02791 2-175 limits assumed): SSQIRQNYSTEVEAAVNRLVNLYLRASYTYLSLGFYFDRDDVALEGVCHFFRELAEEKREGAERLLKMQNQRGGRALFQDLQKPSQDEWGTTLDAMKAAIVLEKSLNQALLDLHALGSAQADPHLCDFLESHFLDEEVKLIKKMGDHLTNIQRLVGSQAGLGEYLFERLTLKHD
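Horse-spleen apoferritin (10 uM) was mixed with 50% saturated 1-aminoanthracene in PBS, exposed to compounds for 10 min at room temperature, and read for fluorescence (ex 380 nm, em 535 nm). Competitive displacement was fitted with a four-parameter Hill equation.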
ATXN2 expr inh: ATXN2 expression inhibition | HEK-293 ATXN2-luciferase reporter, luminescence, 24 h | Potency, µM (highest dose often 57 µM), for inactives: at the highest dose activity change, negative = inhibition, usual class: inhibitors | 360,000 compounds, 0.72% hits; further: on the % scale 0 is the no-effect control and ±100 the full control effect; nearly all actives have a fitted effect of over 55% in size
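qHTS (up to 57 uM final) was run with 24 h compound exposure of reporter cells at 37 °C. Each well was multiplexed: SteadyGlo luminescence measured ATXN2-luciferase expression after a fluorogenic Gly-Phe-AFC viability readout (25 uM final).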
TGFb inhibitor: TGF-b pathway inhibition; 410,000 compounds, 1.2% hits; Potency, µM (top dose mostly 46.1 µM), without a hit: top-dose activity, negative = inhibition, hits mostly inhibitors; HepG2 CAGA-GFP TGF-b/SMAD3 reporter, GFP fluorescence, 18 h; TGF-beta stimulated, 500 pg/mL final; further: on the % scale 0 is the no-effect control and ±100 the full control effect; nearly all actives have a fitted effect of over 65% in size
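Using HEPG2 CAGA-GFP reporter cells at 1000 cells/well, we pinned test compounds, stimulated with recombinant TGF-beta (500 pg/mL final) and measured total well GFP after 18 h.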
HepG2 tox: kills HepG2 cells in TGF-b inhibitor counter-screen | HepG2 CAGA-GFP viability, ATP luminescence, 18 h | Potency, µM (doses to about 46.1 µM), for the others: at the highest dose activity change, negative = cytotoxicity, actives largely listed as cytotoxic | 410,000 compounds, 0.76% hits | AID 588856
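HepG2 CAGA-GFP cells (1000/well, DMEM with 1% FBS) received compound, then TGF-beta at 500 pg/mL final, and were incubated 18 hours at 37 degrees C. Viability was read by CellTiter-Glo luminescence. Media-only wells were set as complete cell-killing and DMSO as no toxicity.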
S2 tox: cell viability loss in ATXN counter-screen | Potency, µM (doses to about 56.7 µM), actives largely listed as cytotoxic | AID 651635 | S2 cells (HEK-293 line with an ATXN2-luciferase reporter) viability, CellTiter-Fluor protease fluorescence, 24 h | 400,000 compounds, 0.49% hits; further: nearly all actives have a fitted effect of over 40% in size
The depositor's hits bear a star; i = inactive; ? = inconclusive; . = not tested or not shown; [ ] = another dose, or the depositor's remark. The call rests on the fitted dose curve; in most records, active means well fitted curve in the direction sought with a large enough effect; inconclusive means small, poorly fitted or top-dose-only effect, or another doubt; inactive means no such curve, though single readings can be large; an effect the other way counts as inactive or inconclusive. Potency means the concentration at half of the fitted maximal effect.

SMILES | Apoferritin bind | ATXN2 expr inh | TGFb inhibitor | HepG2 tox | S2 tox
C=CCn1c(COc2ccccc2)nc2ccccc21 | 70.8µM* | 19.2% | -23.9% | -24.5% | i
COc1cc(/C=C2/SC(=S)NC2=O)ccc1OS(=O)(=O)c1ccc(C)cc1 | -23.9% | -15.5%[11.3 µM] | 15.8µM* | -16.1% | i
CC(N)c1csc(Nc2ccc(S(C)(=O)=O)cc2)n1 (stereo not drawn) | . | 12.9% | -13.7% | 3.2% | i
COc1cccc2c(NCc3ccccc3)nc(-n3c(N)nc4ccccc43)nc12 | . | 27.3µM* | . | . | .
CCC1=C(c2ccc(C)cc2)S(=O)(=O)N=C1N1CCC(C(=O)NCc2ccc(N(C)C)cc2)CC1 | -21.8% | -3.7% | ? | -12.2% | i
O=C(CS(=O)(=O)c1nc(-c2ccc(Cl)cc2)cn1-c1ccccc1)Nc1cccc(Cl)c1 | -8.7% | -29.0% | 10µM* | -32.5% | ?
CC(=O)c1cccc(NC(=O)C(C)OC(=O)c2ccc(S(C)(=O)=O)c([N+](=O)[O-])c2)c1 (stereo not drawn) | . | . | 11.2µM* | 14.1µM* | .
OC1(c2cccnc2)CCN(Cc2ccc3c(c2)CN(Cc2cc(F)ccc2F)CCO3)CC1 | . | . | . | . | i
COc1ccccc1CNc1nc(NC(C)C)nc2cc(-c3ccccc3)sc12 | . | 20µM* | ? | 12.6µM* | 14.1µM*
Cc1cc(N2CCN(C)CC2)ccc1NC(=O)c1ccc(-c2ccc(Cl)cc2)o1 | . | ? | ? | 11.2µM* | i
O=C(Nc1cn[nH]c1-c1nc2ccc(CN3CCOCC3)cc2[nH]1)NC1CC1 | . | 5.44µM* | . | . | .
CSc1ccc(CCNC(=O)CCc2nnc3ccc(N4CCCCC4)nn23)cc1 | ? | -20.2% | ? | 2.82µM* | i
CC(C)N1CCc2c(sc(NC(=O)c3cc(-c4cccs4)nc4ccccc34)c2C(N)=O)C1 | -14.2% | ? | -22.7% | 17.8µM* | .
CCCCn1c(=N)n(CCOc2ccccc2OC)c2ccccc21 | 8.7% | . | 10µM* | -59.0% | .
CC(=O)N1CCN(/[N+]([O-])=N/Oc2ccc([N+](=O)[O-])cc2[N+](=O)[O-])CC1 | . | . | ? | -98.4% | .
CC(NC(=O)c1cc(F)ccc1F)c1nnc2n1CCN(Cc1ccccc1O)CC2 (stereo not drawn) | . | . | . | . | i
Cc1ccc(NS(=O)(=O)c2cc([N+](=O)[O-])ccc2NNC(=S)Nc2cc(C)ccc2C)c(C)c1 | -20.6% | 20µM* | ? | -71.7% | 15.8µM*
CC(=O)c1cccc(NC(=O)COC(=O)c2ccc(S(C)(=O)=O)c([N+](=O)[O-])c2)c1 | -12.2% | 18.5% | 10µM* | -105.1% | i
COc1ccc(C2CC(=O)Oc3c(C(CCN4CCCCC4)c4ccc(N(C)C)cc4)c(OC)cc(OC)c32)cc1 (stereo not drawn) | -22.8% | -22.2% | -11.6% | 6.5% | 8.91µM*
Cc1ccc2ccc3c(c2n1)NS(=O)(=O)c1ccc(C(F)(F)F)cc1-3 | . | . | 7.08µM* | 4.5% | .
Cc1ccc(-c2[nH]ncc2/C=N/n2c(COc3ccccc3)nc3ccccc3c2=O)cc1 | 3.8% | ? | 10µM* | 14.1µM* | .
COc1ccc(C(=O)NN(C)c2nc(-c3ccccc3)nnc2C(F)(F)F)cc1 | ? | -13.3% | 15.0% | 0.5% | i
Cc1cc(C)c2oc(C(=O)Nc3nnc(C(C)C)s3)cc(=O)c2c1 | -6.7% | . | 6.4% | 5.1% | i
C/C(CCN1CCc2nc(-c3ccccc3)c(-c3ccccc3)cc2C1)=N\O[C@@H](C)CN1CCCCc2nc(C)c(C)cc21 | -12.4%[15.3 µM] | . | . | . | .
Cc1cc(=O)[nH]c(N=N/C(=N/Nc2ccc(O)cc2)c2ccccc2)n1 | ? | ? | -8.7% | -25.5% | ?
SMILES | Apoferritin bind | ATXN2 expr inh | TGFb inhibitor | HepG2 tox | S2 tox
O=C(/C=C/c1ccc([N+](=O)[O-])cc1)c1cccs1 | 1.6% | 17.4% | -2.4% | -5.1% | i
Nc1ncn(C(=S)Nc2ccccc2)n1 | . | ? | 8.91µM* | -46.6% | ?
CS(=O)(=O)c1ccc(C(=O)OCC(=O)Nc2cccnc2Cl)cc1[N+](=O)[O-] | . | 9.2% | ? | -93.5% | i
COc1cccc(NC(=S)NC(Cc2ccccc2)c2ccccc2)c1 (stereo not drawn) | . | . | 22.4µM* | -23.9% | i
Cc1ccc2c(c1)cc(CN(C)Cc1nc(C)cs1)c(=O)n2C | . | . | . | . | i
CCN(Cc1ccccc1)S(=O)(=O)c1ccc(C(=O)N(CCCN(C)C)c2nc3cc(OC)ccc3s2)cc1 | . | ? | ? | 22.4µM* | ?
CCc1cc2c(nc1CC)CCN(CC/C(C)=N/OC[C@@H](O)[C@@H]1O[C@@H]3OC(C)(C)O[C@@H]3[C@H]1O)C2 | -1.0%[15.3 µM] | . | . | . | .
C[C@H](CO)N1C[C@H](C)[C@@H](CN(C)C(=O)Nc2ccc(C(F)(F)F)cc2)Oc2c(NC(=O)NC3CCCCC3)cccc2C1=O | . | ? | ? | -32.2% | 28.2µM*
CCCCn1c(C)cc2c(c1=O)[C@H]1O[C@](CCCC)(Cc3c1ccc1ccccc31)O2 | -5.4%[15.3 µM] | . | . | . | .
O=C(NCCc1ccccn1)c1cnn(-c2ncc3c(n2)-c2ccccc2CC3)c1C1CC1 | . | . | . | . | i
CS(=O)(=O)c1ncc(Cl)c(C(=O)N(Cc2ccc(Cl)cc2)Cc2ccco2)n1 | -22.7% | 5.62µM* | 5.01µM* | 3.16µM* | .
COC(=O)c1sc2nc(C)cc(C)c2c1N | 195.4% | 8.6% | 5.7% | 7.7% | i
CCC(c1nnnn1C1CCCC1)N(Cc1cccs1)Cc1cc2cc(C)ccc2[nH]c1=O (stereo not drawn) | -6.0% | 31.6µM* | 2.9% | -10.2% | ?
COc1ccc(OC)c(NC(=O)c2c(NCc3ccc(N(C)C)cc3)sc3c2CCCC3)c1 | -4.9% | ? | 0.0% | -50.6% | 22.4µM*
Cc1cc(=O)n2nc(N3CCC(C(=O)NCc4cccc(Cl)c4)CC3)sc2n1 | -9.0% | -11.6% | 1.4% | -1.2% | i
Cc1ccccc1Nc1ncnc2c1c(-c1ccccc1)cn2-c1ccc(F)cc1 | -10.5% | . | -18.4% | -13.6% | .
COc1ccccc1C(C)NCC(=O)c1c(C)[nH]c2ccccc12 (stereo not drawn) | . | . | -9.3% | -25.1% | .
CC(=O)Nc1cccc(NC(=O)Cc2cccs2)c1 | 75.1% | . | -2.7% | 2.9% | i
CN(CCOc1ccccc1)CC(=O)Nc1ccc([N+](=O)[O-])cc1Cl | ? | -10.3% | 11.2µM* | -82.1% | i
O=[N+]([O-])c1ccc(/C=N/n2cnc3ccccc32)s1 | 4.4% | ? | ? | 8.91µM* | .
C=C1C=C(C(F)F)n2ncc(C(=O)Nc3cccc(CC)c3)c2N1 | . | . | 18.6% | 23.3% | .
COc1ccc(C)cc1NC(=O)NCc1cccn1Cc1ccccc1 | 42.5% | -15.3% | 2.1% | -4.7% | i
